Compound activity deposited in PubChem BioAssay by National Center for Advancing Translational Sciences (NCATS).
Pf growth 48h: P. falciparum growth inhibition at 48 hours (one generation) | P. falciparum luciferase growth in erythrocytes, 48 h | Potency, µM (series often up to 28.7 µM), for the others: at the top dose activity change, negative = inhibition, usual class: inhibitors | hit rate 5.9% among 310,000 | AID 504832; also: potency is read from the fitted curve at half-maximal effect; % is scaled to controls: 0 for no effect and ±100 for the full control effect
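Luciferase-expressing P. falciparum in infected erythrocytes (2% hematocrit, 0.1% parasitemia final) in RPMI 1640/0.5% Albumax were exposed to compound for 48 hours at 37 C, 5% CO2; growth read as luminescence.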
AMA1 RON2 block: inhibitors of Plasmodium falciparum AMA1-RON2 interaction; AlphaScreen AMA1-biotinylated RON2 peptide binding; Potency, µM (series often up to 58.2 µM), inactives show top-dose activity change, negative = inhibition, usual class: inhibitors; hit rate 0.2% among 360,000;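 also: potency is read from the fitted curve at half-maximal effect; 0% = vehicle wells and -100% = peptide control; nearly all actives have a fitted effect of over 45% in size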
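AMA1 (3D7) with his tag at 25 nM final met compounds first, then biotinylated RON2 peptide at 25 nM; detection used donor plus acceptor beads, 10 µg/mL apiece, read by AlphaScreen after 30 min at room temperature.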
Cycloheximide cs: counter-screen hit for Shiga toxin inhibitors, cycloheximide | max response, % | AID 2314 | hit rate 12% among 300,000 | cell reporter, cycloheximide protein synthesis inhibition counterscreen; in the data active = max response mostly above about 13%, no sharp cut-off; inactive = mostly below about 14%; also: read at 38.3 µM for the half of the compounds with a filed dose; 0% is about no effect
Shiga inhibitor: blocks Shiga toxin action in Vero cells; Vero cells, Shiga toxin protein synthesis inhibition reporter; inhibition, % at 38.7 µM; hit rate 9.2% among 290,000; in the data active = inhibition mostly above about 28%, no sharp cut-off; inactive = mostly below about 43%; also: 0% is about no effect
Pf growth 96h: P. falciparum growth inhibition at 96 hours | hit rate 6.9% among 320,000 | Potency, µM (highest dose often 28.7 µM), for the others: top-dose activity change, negative = inhibition, hits mostly inhibitors | P. falciparum luciferase reporter growth, 96 h; also: potency is read from the fitted curve at half-maximal effect; % is scaled to controls: 0 for no effect and ±100 for the full control effect
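Luminescence readout: decreased luciferase signal marks inhibited growth of reporter-expressing P. falciparum in infected red cells (2% hematocrit, 0.05% parasitemia final), exposed to compound two generations (96 h, 37 C, 5% CO2).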
HCV inhibitor: blocks hepatitis C virus | Huh7.5.1 HCVcc-Cre infection, luciferase reporter, 44 h | Potency, µM (titrated, usually from 41.8 µM), for the others: at the highest dose activity change, negative = inhibition, usual class: inhibitors | hit rate 3.4% among 340,000 | AID 651820; also: potency is read from the fitted curve at half-maximal effect; % is scaled to controls: 0 for no effect and ±100 for the full control effect
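Compounds are dispensed onto cells plated 4 h earlier at 1,000 per well, with HCVcc-Cre virus (about 0.5 moi) added next. Following 44 h of culture, luminescent signal is measured for 15 sec after 15 min with substrate at room temperature.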
* marks the source's active call; other numbers are inactive results; ? = inconclusive; . = no result shown; [ ] = another dose, or the depositor's remark. Compounds with a hit are over-represented: about 21% of the library has one in this group of screens. Unless noted, calls follow the shape of the dose curve; as a rule, active = well fitted curve in the direction sought with a large enough effect; inconclusive = small, poorly fitted or top-dose-only effect, or another doubt; inactive = no such curve, though single readings can be large; an effect the other way counts as inactive or inconclusive.

SMILES	Pf growth 48h	AMA1 RON2 block	Cycloheximide cs	Shiga inhibitor	Pf growth 96h	HCV inhibitor
C/C(CC(=O)Nc1cccc2c1CCCC2)=N\NC=O	-4%	-14%	-3	-9	24%	-1%
CC1(C(=O)NS(=O)(=O)c2ccccc2Cl)CCN1C(=O)c1ccccc1CCc1ccccc1 (configuration not stated)	.	-9%	.	.	.	.
CCCCC(=O)Nc1cccc(NC(=O)c2cccc(Br)c2)c1	9%	-10%	0	11	61%[5.75 µM]	11µM*
COc1cc(SC)ccc1C(=O)Nc1ccc2ncccc2c1	181%	-5%	27*	30*	107%	?
O=C(Nc1ccccc1)c1nnsc1S(=O)c1ccc(Cl)cc1 (configuration not stated)	63%	-4%	9	-26	15%	1%
O=C(c1ccc(OC2CCN(Cc3ccc(F)cc3)CC2)cc1)N1CCCC1	?	16%	-2	-6	?	?
CC(C)(C)c1ccc(C(=O)N2CCC(=O)N([C@H](COCc3ccccc3)Cc3ccccc3)CC2)cc1	.	-9%	.	.	.	.
CN(c1ccccc1)S(=O)(=O)c1cccc(NC(=O)C2=NN(c3ccccc3)C(=O)CC2)c1	.	-2%	.	.	.	16µM*
CC(=O)Nc1ccccc1-c1nc2ccc(C(=O)N3CCN(c4cccc(C)c4)C(C)C3)cc2[nH]c1=O (configuration not stated)	.	-8%	-4	-11	6.6µM*	?
CCOC(=O)c1cnc(Nc2nc3ccccc3o2)nc1CSc1nnc(C)s1	.	77%	.	.	.	-17%
O=C(COc1ccccc1Br)Nc1ccccc1C(F)(F)F	52%	28%	23*	61*	86%	-11%
CN(CC(=O)Nc1ccc(Cl)cc1)C(=O)CNC(=O)c1ccc2c(c1)OCO2	-9%	8%	.	.	16%	-22%
CCOc1ccc(S(=O)(=O)NCCC(=O)N(C)CC(=O)Nc2ccc(N3CCOCC3)cc2)cc1	-4%	-17%	.	.	3%	6%
CN(C)CC(CCCCC(CN(C)C)C(=O)c1ccccc1)C(=O)c1ccccc1 (configuration not stated)	?	-10%	-2	12	?	8.9µM*
COc1ccc(OCC(=O)Nc2cc(OC)ccc2N2CCCCC2)cc1	12µM*	-23%	-3	3	42%	?
COc1ccc(CCC(=O)Nc2nnc(C(F)(F)F)s2)cc1	?	-10%	-2	-32	15µM*	7%
CC(C)C(=O)NNc1nc2ccccc2s1	85%	11%	38*	51*	94%	3%
CC1(C)NC(=O)N(CC(=O)Nc2cc(S(=O)(=O)N3CCOCC3)ccc2N2CCOCC2)C1=O	19%	.	5	-11	7.4µM*	.
O=C(NC1CCCCC1)C1CCC(=O)N(Cc2cccc(C(F)(F)F)c2)C1 (configuration not stated)	?	-3%	-2	18	19%	-14%
C[C@@H]1CN([C@H](C)CO)C(=O)CCCn2nncc2CO[C@@H]1CN(C)C(=O)C1CC1	.	5%	.	.	.	.
Cc1nc(NC(=O)Nc2ccc(Cl)cc2)sc1C	71%	0%	27*	41*	?	-2%
Cc1ncc(N=Nc2ccc(F)cc2)c(-c2ccc(Cl)cc2)n1	?	-7%	-3	-4	21%	9%
COc1ccc(-c2nc3ccccc3nc2-c2ccc(OC)c(OC)c2)cc1OC	?	-1%	-1	6	-11%	-23%
O=C(Cc1cccs1)N/N=C/C=C\c1ccccc1[N+](=O)[O-]	60%	15%	33*	85*	?	-15%
O=C(COC(=O)c1cccc(OC(F)F)c1)Nc1cccc(S(=O)(=O)N2CCCC2)c1	.	-3%	.	.	.	-4%
SMILES	Pf growth 48h	AMA1 RON2 block	Cycloheximide cs	Shiga inhibitor	Pf growth 96h	HCV inhibitor
CC(=O)c1sc(Nc2ccc(C)cc2)nc1C	29%	-9%	15	13	-5%	12%
CN(C)CCCNc1nc2cc(-c3ccc4c(ccn4C)c3)sc2c(=O)n1C	.	-11%	.	.	.	.
Cc1cccc(NC(=O)c2ccc(NS(=O)(=O)c3cccc4cccnc34)cc2)c1	.	32%	.	.	.	?
NC(=O)C1CCN(C(=O)c2ccccc2SCC(=O)NCC2CCCCC2)CC1	?	53%	-1	-4	23%	.
Cc1ccc(/C=C2/SC(=S)N(CCCC(=O)Nc3ccc(O)cc3)C2=O)cc1	?	-16%	31*	25*	3%	-26%
O=C1CN(S(=O)(=O)c2cc(C(F)(F)F)ccc2Cl)CCN1	10%	9%	.	.	-20%	-4%
O=C(CNC(=S)N(Cc1ccccc1)Cc1cccnc1)NCCN1CCOCC1	-3%	8%	-4	10	17%	12%
O=C(C1CCN(c2nc(-c3ccccc3)nc3c2CCC3)CC1)N1CCC(O)CC1	3.7µM*	-15%	-1	-17	?	-14%
